G9a block: blocks human histone lysine methyltransferase G9a | Potency, µM (titrated, usually from 102 µM), for inactives: at the top dose activity, negative = inhibition, usual class: inhibitors | actives 8.8% (n = 350,000) | Q96KQ7 | G9a H3K9 monomethylation, AlphaScreen, 2 h; also: % is scaled to controls: 0 for no effect and ±100 for the full control effect; nearly all actives have a fitted effect of over 75% in size
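Enzyme 20 nM + cpd, 15 min RT; add b-H3K9 pep 500 nM / SAM 20 uM; 2 h RT; anti-H3K9me1 Ab 0.5 ug/mL + SA donor / anti-rabbit acceptor beads 20 ug/mL each, 10 min; AlphaScreen read.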
HP1b binding inh: HP1-beta chromodomain-methylated histone interaction inhibition. P83916. AlphaScreen HP1-beta / biotin-H3K9me3 peptide binding. Potency, µM (doses to about 114 µM), inactives show top-dose activity change, negative = inhibition, hits mostly inhibitors. actives 0.56% (n = 390,000). AID 540317; also: nearly all actives have a fitted effect of over 70% in size
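HP1-beta protein (50 nM final) preincubated 30 min at room temperature with biotinylated H3(1-18)K9me3 peptide (50 nM) in PBS pH 7.4, 0.01% Tween-20, then compound added for 30 min. AlphaScreen streptavidin donor/nickel chelate acceptor beads (10 ug/mL final), 30 min dark, luminescence read.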
L3MBTL1 inh: L3MBTL1 (human) inhibition | Q9Y468 | AlphaScreen L3MBTL1–H3K9me1 peptide binding | Potency, µM (highest dose often 57.1 µM), for the others: top-dose activity, negative = inhibition, usual class: inhibitors | actives 0.66% (n = 230,000); also: % is scaled to controls: 0 for no effect and ±100 for the full control effect; nearly all actives have a fitted effect of over 60% in size
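L3MBTL1 50 nM + b-AHA-H3(1-15)K9me1 75 nM, 30 min RT; compound added, 30 min RT; streptavidin donor/Ni-chelate acceptor beads 10 ug/mL each final, 30 min RT dark; AlphaScreen read.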
BAZ2B inh: inhibitors of human BAZ2B bromodomain | Q9UIF8 | AlphaScreen BAZ2B-H3K14Ac peptide displacement | Potency, µM (titrated, usually from 114 µM), for the others: at the top dose activity change, negative = inhibition, hits mostly inhibitors | actives 4.4% (n = 360,000) | AID 504333; also: % is scaled to controls: 0 for no effect and ±100 for the full control effect; nearly all actives have a fitted effect of over 60% in size
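In this displacement format the biotinylated H3(5-23) peptide acetylated at Lys14 serves as ligand at 50 nM, with BAZ2B at 50 nM in PBS pH 7.4 containing 0.01% Tween-20. Donor and acceptor beads are 10 ug/mL final.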
JMJD2A Tudor inh: blocks the human JMJD2A Tudor domain; O75164; AlphaScreen JMJD2A-Tudor / H3K4me3 peptide binding; Potency, µM (titrated, usually from 114 µM), for the others: top-dose activity change, negative = inhibition, most hits filed as inhibitors; actives 4.4% (n = 390,000); also: % is scaled to controls: 0 for no effect and ±100 for the full control effect; nearly all actives have a fitted effect of over 50% in size
Numbers without * were called inactive; u = inconclusive; x = no result given; ! = not confirmed by another sample; [ ] = remark or other dose. In the library only some 11% were active in any assay of this set; here they are far more common. Calls follow the shape of the dose curve; as a rule, active = well fitted inhibition curve with a large enough effect; inconclusive = small, poorly fitted or top-dose-only effect; inactive = no such curve, though single readings can be large or run the other way. Potency is read from the fitted curve at half-maximal effect.

SMILES	G9a block	HP1b binding inh	L3MBTL1 inh	BAZ2B inh	JMJD2A Tudor inh
CCC(C)(C)n1nnnc1C(c1cc2cc(C)cc(C)c2[nH]c1=O)N1CCCC1 (stereo not given)	7.9µM*	11%	-8%	0%	u
CCC(CC)NC(=O)CSc1ccc(S(=O)(=O)N2CCCCC2)cn1	50µM*	28%	1%	50%	-5%
COc1ccc(NC(=O)CC2C(=O)N(c3ccc(C)cc3)C(=O)N2Cc2cccnc2)cc1 (stereo not given)	-6%[59 µM]	35%	x	-13%	4%
CCOc1ccc(NC(=O)c2oc3ccccc3c2NC(=O)Cc2ccc(F)cc2)cc1	7%[59 µM]	16%	x	-10%	-18%
COc1ccc(Cn2nnnc2C(c2ccccc2)N2CCN(c3ccccc3)CC2)cc1 (stereo not given)	x	7%	x	x	u
Cc1ccc2nc(COc3ccccc3NC(=O)c3ccc(F)cc3)cc(=O)n2c1	5%[59 µM]	18%[57 µM]	x	3%	-12%
N#Cc1nc(Cc2ccccc2)oc1N1CCCC1	x	-8%	-10%	u	-33%
Cc1nnc(NC(=O)c2cccc(S(=O)(=O)N3CCOCC3)c2)s1	20%[12.7 µM]	35%	x	2%	6%
CCOc1ccc(C(=O)CCC(=O)O)cc1	-11%	31%	-5%	11%	-17%
O=C(CSc1ccccc1C(=O)NCc1ccccc1)NC1CCCCCCC1	10µM*	10%	3%	-5%	89µM*
Cc1ccc(S(=O)(=O)/N=C(/Sc2ccccc2C(=O)O)c2ccccc2)cc1	x	22µM*!	x	-22%	-22%
O=C(NCCCN1CCCC1)c1ccc(CS(=O)(=O)c2ccc(Br)cc2)o1	56µM*	27%	x	-27%	-15%
CCOc1cc(CNC(=O)Cn2ncn3c(cc4cc(F)ccc43)c2=O)cc(OCC)c1OCC	-10%[59 µM]	22%	x	-3%	10%
CCn1c(COc2ccc(C)cc2)nnc1SCc1nc2ccccc2[nH]1	x	29%	-6%	-31%	-32%
CCN(CC)c1ccc(-c2nnc(SCC(=O)N(CCOC)c3c(N)n(CC(C)C)c(=O)[nH]c3=O)o2)cc1	-51%	3%	-5%	-34%	-12%
C=C(C)CN(CC)C(=O)CSc1ccc(S(=O)(=O)N2CCN(C)CC2)cn1	45µM*	38%	1%	9%	-4%
CCOc1ccc(-c2nnc(SCC(=O)NCc3ccccc3)nc2-c2ccc(OCC)c(OC)c2)cc1OC	-10%[59 µM]	18%	x	-3%	-4%
Cc1ccc(NC(=O)C[n+]2cc(-c3ccc(C)cc3)n3c2CCC3)cc1	-49%	17%	7%	4%	8.9µM*
CC(=O)C1=C(C)OC(N)=C(C#N)C1c1cc2cc(C)c(C)cc2nc1Cl (stereo not given)	u	21%	5%	-12%	-17%
Cc1ccc(NC(=O)c2ccc(F)c(S(=O)(=O)NCCc3ccccc3)c2)cc1F	-23%[59 µM]	21%	x	2%	-29%
CCCCCNc1nc(N2CCCC2)c2c(c1C#N)CCN(C)C2	50µM*	-39%	-2%	u	56µM*
O=C(c1ncn[nH]1)N1CCN(c2nc(-c3ccccc3)cs2)CC1	u	-18%	-3%	-34%	-35%
CCCCN(C(=O)c1ccc2c(c1)OCO2)c1ccccc1	50µM*	8%	4%	4%	-2%
O=C(Cn1c(-c2cccs2)cc2cc(Cl)ccc21)NCc1ccccc1	7%[59 µM]	39%	x	2%	-5%
Cc1nnc(N2C(=O)C(=O)/C(=C(/O)c3ccc4c(c3)OCCO4)C2c2ccc([N+](=O)[O-])cc2)s1 (stereo not given)	28µM*	x	x	u	x
SMILES	G9a block	HP1b binding inh	L3MBTL1 inh	BAZ2B inh	JMJD2A Tudor inh
CC(C)(C)NC(=O)CSc1nc(-c2ccccc2)c(-c2ccccc2)[nH]1	16%[12.7 µM]	32%	x	4%	-19%
C/C(=N\NC(=S)Nc1cc(S(=O)(=O)N2CCOCC2)ccc1Cl)c1ccc(N2CCOCC2)cc1	32µM*	-2%	-17%	-21%	-28%
COc1ccc(/C=N/Nc2ncnc(Cl)c2N)cc1OC	50µM*	2%	-6%	u	-25%
Cc1ccc(C)c(OCC(=O)Nc2c(C)n(C)n(-c3ccccc3)c2=O)c1	1%[12.7 µM]	24%	5%	1%	-15%
Brc1ccc(CN2CCN(c3ccccn3)CC2)s1	14µM*	u	x	45µM*	7.9µM*
Cn1nnnc1Sc1ncnc2scc(-c3cccc4c3sc3ccccc34)c12	x	27%	-11%	x	40µM*!
Cc1ccc(C)c(NC(=O)CSc2sc3c(O)cc(=O)[nH]c3c2C#N)c1	-5%[59 µM]	10%	x	50µM*	-23%
COC(=O)c1ccccc1-n1cc2c(c1-c1cccc(C)c1)c(=O)n(C)c(=O)n2C	7.9µM*	16%	x	-13%	-24%
COCC(C)n1c(SCC(=O)Nc2sccc2C(N)=O)nc2ccccc2c1=O (stereo not given)	10%[12.7 µM]	15%	-1%	-10%	-20%
Cc1c2cc(O)c(=O)cc-2oc2cc(O)c(O)cc12	7.9µM*	0.71µM*	2.8µM*	4.5µM*	1.4µM*
O=C(O)c1ccc(-c2nc(-c3ccccc3)c(-c3ccccc3)[nH]2)cc1	-2%[59 µM]	40µM*	-6%	u	79µM*
CCOC(=O)NC1(Nc2ccc(C)cc2)Oc2ccccc2O1	u	u	-19%	-11%	u
S=C(NCc1cccs1)Nc1ccccc1	10%	23%	7%	-21%	3%
CCn1c(SCC(=O)c2cc(C)ccc2C)nc2cc(S(=O)(=O)N3CCOCC3)ccc21	25µM*	20%	-3%	-9%	-9%
Cc1cc(C)c(S(=O)(=O)Nc2ccc(-c3ccc(N4CCCCCC4)nn3)cc2)c(C)c1	-7%[59 µM]	1%[57 µM]	x	-20%	-28%
Cc1cccc(C)c1Nc1c(-c2ccccn2)nc2c(C)cccn12	-38%[59 µM]	-18%	x	u	10µM*
COC(=O)c1ccccc1NC(=O)Cn1ncc2c(C)n(Cc3ccc(F)cc3)c(C)c2c1=O	10%[59 µM]	33%	x	-27%	-14%
O=C1C(=O)N(CCCN2CCOCC2)C(c2ccc([N+](=O)[O-])cc2)/C1=C(/O)c1ccc2c(c1)OCO2 (stereo not given)	50µM*	30%	x	-21%	-14%
CC(c1ccccc1)n1c(-c2ccc(Cl)cc2)n[nH]c1=S (stereo not given)	x	33%	-14%	-35%	-34%
CSc1ccc2nnc(-c3cccc(F)c3)n2n1	40µM*	17%	8%	0%	-14%
Cn1c(C(=O)Nc2cccc(Cl)c2)cc2c(=O)n(C)c3ccccc3c21	-1%[59 µM]	26%	x	-12%	1%
CCC(C)(C#CCN1CCCCC1)OCCC#N (stereo not given)	17%	29%	6%	-2%	3%
O=C(O)c1cc2cc(Cl)cc(Cl)c2oc1=O	56µM*	-6%	-5%	u	24%[11.4 µM]
C=CCN(CC=C)CCOc1ccccc1	13µM*	-18%	0%	56µM*	3.5µM*
COc1ccc(N2CCN(C(CNC(=O)C(=O)NCCCN(C)C)c3cccnc3)CC2)cc1 (stereo not given)	1%[59 µM]	58%	x	2%	-1%
N/C(=N\NC(=O)Nc1ccc(Cl)cc1)c1ccccn1	-28%	-1%	u	16µM*	45µM*
O=C(Nc1nc2c(F)cc(F)cc2s1)c1ccc(S(=O)(=O)N2CCc3ccccc32)cc1	5%[59 µM]	5%[57 µM]	x	-16%	-28%
